The source made the active and inactive calls.
Assays:
[1] = compound effects on differentiated 3T3-L1 adipocyte viability – cell-based, 3T3-L1 adipocytes, calcein-AM fluorescence, 48 h, basal, profiling panel (AID 1163); conditions: 3T3-L1 adipocytes viability, higher = more signal
[2] = compound effects on hepatocellular carcinoma cell viability – HepG2, calcein-AM fluorescence, 48 h, basal, profiling panel (AID 1164); conditions: higher = more signal
[3] = compound effects on multiple myeloma cell viability – MM1S, calcein-AM fluorescence, 48 h, basal, profiling panel (AID 1165); conditions: higher = more signal
[4] = calcein-AM signal in unstimulated myeloma cells – cell-based, calcein-AM fluorescence, 48 h, PK04 Diversity Set, profiling panel (AID 1166); conditions: RPMI8226 myeloma viability, higher = more signal;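 further: cells grown under basal conditions without added stimulus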
[5] = JC-1 mitochondrial signal, unstimulated HepG2 cells – cell-based, JC-1 fluorescence, 24 h, 100 nL compound, profiling panel (AID 1167); conditions: HepG2 mitochondrial potential, higher = more signal
[6] = JC-1 mitochondrial signal, unstimulated adipocytes – cell-based, JC-1 fluorescence, 3T3-L1 adipocytes, 24 h, 100 nL compound, profiling panel (AID 1168); conditions: JC-1 mitochondrial fluorescence, higher = more signal, called active from +8 up or from −8 down
[7] = JC-1 mitochondrial signal, unstimulated myeloma cells – cell-based, JC-1 fluorescence, RPMI8226, 24 h, 100 nL compound, profiling panel (AID 1169); conditions: JC-1 mitochondrial potential fluorescence, higher = more signal
[8] = JC-1 mitochondrial signal, unstimulated MM1S myeloma – cell-based, JC-1 fluorescence, 24 h, 100 nL compound, profiling panel (AID 1170); conditions: MM1S mitochondrial potential, higher = more signal
[9] = resazurin metabolic signal in A549 cells – cell-based, resazurin fluorescence, 24 h, PK04 Diversity Set, profiling panel (AID 1171); conditions: A549 viability, higher = more signal, called active from +8 up or from −8 down
[10] = resazurin metabolic signal in HepG2 cells – cell-based, resazurin fluorescence, 24 h, PK04 Diversity Set, profiling panel (AID 1172); conditions: HepG2 viability, higher = more signal
[11] = budding yeast growth changes without added modifier – OD600, strain BY4716, 24 h, basal condition, primary screen (AID 1173); conditions: S. cerevisiae BY4716 growth, OD600, 24 h; higher = more signal, called active from +8 up or from −8 down
[12] = viability profiling in MM1S myeloma cells – cell-based, resazurin fluorescence, basal, 24 h, PK04 Diversity Set, profiling panel (AID 1174); conditions: higher = more signal, called active from +8 up or from −8 down
[13] = molecular target: Dihydroorotate dehydrogenase (quinone), mitochondrial (Plasmodium falciparum (isolate 3D7)) (UniProt Q08210); test: inhibition of P. falciparum DHODH – biochemical, C-terminal His tag, absorbance 600 nm, primary screen (AID 1175); conditions: PfDHODH enzyme, DCIP absorbance 600 nm; higher = more signal, called active from +8 up or from −8 down;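 further: recombinant parasite enzyme with a five histidine tag at its C terminus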
[14] = growth modulation of vineyard yeast isolate – strain RM11-1a, OD600, basal, 24 h, primary screen (AID 1177);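 further: cultures grown under basal conditions with no added stressor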; conditions: S. cerevisiae RM11-1a growth, OD600, 24 h; higher = more signal, called active from +8 up or from −8 down
[15] = growth of efflux-deficient E. coli DRC39 – strain DRC39, OD650, 24 h, E. coli filamentation inducers, primary screen (AID 1178);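 further: growth measured as culture turbidity by optical density at 650 nm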; conditions: E. coli DRC39 acrAB, higher = more signal, called active from +8 up or from −8 down
[16] = growth of efflux-deficient E. coli DRC39 – strain DRC39, OD650, 48 h, E. coli filamentation inducers, primary screen (AID 1179);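 further: screen aims at cell division blockers that make cells filament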; conditions: E. coli DRC39 delta-acrAB growth, higher = more signal, called active from +8 up or from −8 down
[17] = viability profiling in RPMI8226 myeloma cells – cell-based, resazurin fluorescence, basal, 24 h, PK04 Diversity Set, profiling panel (AID 1180); conditions: higher = more signal;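 further: RPMI8826 multiple myeloma cell line at 5000 cells per well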
[18] = molecular target: E3 ubiquitin-protein ligase XIAP (Homo sapiens) (UniProt P98170); test: small molecules binding XIAP protein – biophysical, small-molecule microarray, fluorescence 635 nm, primary screen (AID 1181); conditions: higher = more signal;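 further: score merges 667 nm emission and signal to noise over triplicate slides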
[19] = system: XIP peptide (Xip251-270) binding; test: XIP fragment 251-270 binding compounds – biochemical, small-molecule microarray, fluorescence 635/667 nm, 0.1 µg/mL protein, primary screen (AID 1182); conditions: fluorescent protein binding, 635 nm, higher = more signal, called active from +8 up or from −8 down
XIP peptide (Xip251-270) = test: compounds binding XIP fragment 251-270 – biochemical, small-molecule microarray, fluorescence 635/667 nm, 0.5 µg/mL protein, primary screen (AID 1183); conditions: fluorescence 635 nm, higher = more signal

Chain of Dihydroorotate dehydrogenase (quinone), mitochondrial (Plasmodium falciparum (isolate 3D7)) (Q08210 whole entry, looked up): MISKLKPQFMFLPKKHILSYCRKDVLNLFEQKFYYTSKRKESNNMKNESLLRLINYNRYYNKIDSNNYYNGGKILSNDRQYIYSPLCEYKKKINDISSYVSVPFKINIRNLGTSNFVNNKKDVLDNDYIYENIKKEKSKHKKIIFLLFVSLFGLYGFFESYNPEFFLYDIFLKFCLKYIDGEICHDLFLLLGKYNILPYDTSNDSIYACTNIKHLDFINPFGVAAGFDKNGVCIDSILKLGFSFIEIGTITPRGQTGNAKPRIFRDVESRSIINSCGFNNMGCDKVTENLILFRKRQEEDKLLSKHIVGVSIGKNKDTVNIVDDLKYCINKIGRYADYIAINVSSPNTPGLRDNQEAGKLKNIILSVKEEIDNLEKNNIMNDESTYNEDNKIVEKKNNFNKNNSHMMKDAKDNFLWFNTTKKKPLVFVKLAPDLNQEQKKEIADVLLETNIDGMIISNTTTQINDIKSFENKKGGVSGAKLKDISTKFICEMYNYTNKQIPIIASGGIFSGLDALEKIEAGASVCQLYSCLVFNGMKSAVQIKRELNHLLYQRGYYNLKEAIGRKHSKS
Chain of E3 ubiquitin-protein ligase XIAP (Homo sapiens) (P98170 whole entry, looked up, the tested form may be a part): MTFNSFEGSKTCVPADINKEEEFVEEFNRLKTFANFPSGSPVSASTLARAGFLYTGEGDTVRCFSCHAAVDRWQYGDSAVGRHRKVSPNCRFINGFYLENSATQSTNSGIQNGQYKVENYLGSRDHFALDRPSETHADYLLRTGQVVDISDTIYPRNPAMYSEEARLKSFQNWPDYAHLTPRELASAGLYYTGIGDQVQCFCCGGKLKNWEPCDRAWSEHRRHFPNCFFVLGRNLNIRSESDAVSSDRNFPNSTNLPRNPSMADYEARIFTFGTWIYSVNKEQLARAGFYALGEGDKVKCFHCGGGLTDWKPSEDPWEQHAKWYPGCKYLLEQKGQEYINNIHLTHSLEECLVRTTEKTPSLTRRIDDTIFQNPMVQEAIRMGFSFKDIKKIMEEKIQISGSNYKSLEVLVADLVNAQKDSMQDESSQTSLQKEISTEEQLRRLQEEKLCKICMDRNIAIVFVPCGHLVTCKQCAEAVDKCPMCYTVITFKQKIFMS

| Compound | z-score [1] | z-score [2] | z-score [3] | z-score [4] | z-score [5] | z-score [6] | z-score [7] | z-score [8] | z-score [9] | z-score [10] | z-score [11] | z-score [12] | composite z-score [13] | z-score [14] | z-score [15] | z-score [16] | z-score [17] | composite z-score [18] | composite z-score [19] | composite z-score (XIP peptide (Xip251-270)) |
| --- | --- | --- | --- | --- | --- | --- | --- | --- | --- | --- | --- | --- | --- | --- | --- | --- | --- | --- | --- | --- |
| COCCOC(=O)N1C(=O)[C@@]2(c3ccccc31)[C@H](C(=O)Nc1nc3ccccc3s1)[C@H]1C(=O)O[C@H](c3ccccc3)[C@H](c3ccccc3)N1[C@@H]2c1ccc(O)cc1 | 0.471 | -1.49 | -3.26 | -3.76 | -3.44 | 1.01 (inactive) | -1.05 | -1.87 | 0.35 (inactive) | 0.148 | 2.4 (inactive) | -1.22 (inactive) | -2.63 (inactive) | 4.4 (inactive) | 1.23 (inactive) | 1.84 (inactive) | -0.898 | -0.0025 | 1.03 (inactive) | 0.748 |
| CC(C)N1CC=CC23O[C@@H]4/C=C\CCCOC(=O)C4[C@H]2C(=O)N(CCCO)[C@@H]3C1=O (stereo not given in full) | 0.834 | 0.152 | 0.827 | 0.311 | 0.795 | 0.32 (inactive) | 0.747 | 0.789 | 0.817 (inactive) | 0.129 | 0.11 (inactive) | 0.791 (inactive) | -0.506 (inactive) | 1.05 (inactive) | 1.36 (inactive) | 1.25 (inactive) | 1.78 | 0.0126 | 0.015 (inactive) | -0.556 |
| COCCCNC(=O)[C@@]1(Cc2ccccc2CN=[N+]=[N-])COC(c2ccc(OCCCO)cc2)=N1 | 1.08 | 0.501 | -2.46 | -0.77 | 0.287 | 1.33 (inactive) | -0.724 | -0.376 | 0.616 (inactive) | 1.8 | -1.66 (inactive) | 0.0645 (inactive) | -0.49 (inactive) | 0.493 (inactive) | 2 (inactive) | 1.61 (inactive) | 0.693 | -0.0525 | 1.94 (inactive) | 0.866 |
| CC(C)(C)OC(=O)CC[C@@]1(C(=O)N2CCOCC2)N=C(c2ccc(OCCCO)cc2)O[C@@H]1c1ccccc1 | 0.861 | -0.215 | 0.317 | 0.414 | 0.652 | 1.08 (inactive) | -0.959 | 0.609 | 1.6 (inactive) | 0.957 | 0.0776 (inactive) | 1.43 (inactive) | 0.464 (inactive) | 0.732 (inactive) | 2.19 (inactive) | 0.869 (inactive) | 1.53 | 0.105 | 1.6 (inactive) | -0.326 |
| COc1ccc(C#Cc2ccc3c(c2)[C@]2(C(=O)N3)[C@H](c3ccc(O)cc3)N3[C@H](c4ccccc4)[C@H](c4ccccc4)OC(=O)[C@H]3[C@@H]2C(=O)N2CCN(c3ncccn3)CC2)cc1 | 1.37 | 0.385 | -0.233 | -0.474 | -0.16 | 1.57 (inactive) | -0.719 | 0.463 | 0.682 (inactive) | -0.169 | 0.0719 (inactive) | 0.95 (inactive) | 0.848 (inactive) | 0.537 (inactive) | 0.0488 (inactive) | 0.255 (inactive) | 1.19 | -0.0062 | 1.62 (inactive) | 0.388 |
| CC(C)C(CO)N1C(=O)[C@@H]2[C@H]3C(=O)OCC=C[C@H]3OC23C=CCN(Cc2ccccc2)C(=O)[C@@H]13 (stereo not given in full) | 0.651 | -0.384 | 0.33 | 0.0894 | 0.341 | 0.232 (inactive) | 0.159 | 1.96 | -0.077 (inactive) | 0.25 | -1.57 (inactive) | 0.699 (inactive) | -0.429 (inactive) | -0.752 (inactive) | 1.53 (inactive) | 1.03 (inactive) | 0.359 | 0.411 | -0.433 (inactive) | -1.18 |
| O=C(O)[C@H]1C[C@H]2C(=O)NCC(=O)N2[C@H]1c1cccc(OCCO)c1 | 0.926 | -0.59 | -1.13 | -0.319 | 1.27 | -0.116 (inactive) | -0.186 | 1.14 | -0.0876 (inactive) | 0.354 | -1.62 (inactive) | 1.21 (inactive) | -1.04 (inactive) | -1.25 (inactive) | 0.712 (inactive) | -0.057 (inactive) | 0.62 | 0.182 | 0.865 (inactive) | 0.938 |
| O=C(N1CCCCC1)[C@@]1(Cc2ccccc2)N=C(c2ccc(OCCCO)cc2)O[C@H]1c1ccccc1 | 1.33 | -2.47 | -3.48 | -3.78 | -1.61 | 0.804 (inactive) | -0.982 | -2.56 | 0.935 (inactive) | 0.569 | -0.635 (inactive) | -3.06 (inactive) | 0.31 (inactive) | 0.895 (inactive) | 1.97 (inactive) | 0.242 (inactive) | -5.21 | -0.0448 | 0.764 (inactive) | 0.66 |
